Assay in all cases: log2 fold change, soluble protein after heating vs DMSO (PISA); higher = thermal stabilisation; K562 cells, 10 uM, 30 min; active = over 0.2 and 3.5 SD of the protein, either way, in both replicates (recomputed)
Compound in assay [1]: C1=CC=C(C=C1)[C@H](COC2=CC3=C(C=C2)NC(=O)N3)NC(=O)C4=CC=CN(C4=O)CC5=CC(=C(C=C5)F)F
An outline of the steps: (§1)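 Soluble protein was defined as the supernatant after 21,000xg for 90 min. It came from K562 cells at 2×10^6 cells/mL given 10 μM compound for 30 min, heated in aliquots for 3 min across 48°C-58°C, pooled, and extracted in PBS with 0.5% NP-40 at 4°C, and was quantified by TMTpro 16plex LC-MS/MS with equalised channel sums. Thermal stability against control samples, from duplicates, is reported as log2 fold change.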

Compound in assay [2]: CC1=C(SC2=C1C(=N[C@H](C3=NN=C(N32)C)CC(=O)N)C4=CC=C(C=C4)Cl)C
The procedure, abridged: as §1

Compound in assay [3]: CC1=C2C(=CC=C1)N=C(N(C2=O)C3=CC=CC=C3C)CN4C=NC5=C(N=CN=C54)N
An outline of the steps:
as §1

Compound in assay [4]: Cc1sc2c(c1C)C(c1ccc(Cl)cc1)=N[C@@H](CC(=O)OC(C)(C)C)c1nnc(C)n1-2
The procedure, abridged:
as §1

Compound in assay [5]: c1ccc([C@@H]2C[C@H]2NC2CCNCC2)cc1
The procedure, abridged:
as §1

The full data set covers some 7,900 targets. This sample favours those with a hit. About 0.6% of all pairs of compound and target were hits. A number with no mark means an inactive call.

UniProt Q8IUH5, sequence (Q8IUH5 whole entry, looked up): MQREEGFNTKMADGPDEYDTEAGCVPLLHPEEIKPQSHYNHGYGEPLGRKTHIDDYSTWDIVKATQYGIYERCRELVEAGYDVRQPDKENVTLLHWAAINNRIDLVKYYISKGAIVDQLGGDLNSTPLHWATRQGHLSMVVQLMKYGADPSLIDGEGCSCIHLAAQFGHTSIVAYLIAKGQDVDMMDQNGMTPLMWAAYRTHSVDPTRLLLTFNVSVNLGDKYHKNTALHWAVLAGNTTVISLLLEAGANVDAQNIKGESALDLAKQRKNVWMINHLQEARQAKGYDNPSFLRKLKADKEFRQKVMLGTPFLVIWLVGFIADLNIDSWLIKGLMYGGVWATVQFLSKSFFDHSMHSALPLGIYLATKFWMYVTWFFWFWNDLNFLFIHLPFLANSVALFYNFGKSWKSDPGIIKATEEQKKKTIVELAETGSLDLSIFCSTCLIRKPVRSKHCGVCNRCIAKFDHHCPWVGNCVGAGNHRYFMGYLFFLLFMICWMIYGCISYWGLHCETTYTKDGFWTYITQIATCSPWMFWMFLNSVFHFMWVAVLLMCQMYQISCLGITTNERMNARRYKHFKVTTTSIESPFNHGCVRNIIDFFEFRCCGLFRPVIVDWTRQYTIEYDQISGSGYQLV
UniProt Q16600, sequence (Q16600 whole entry, looked up): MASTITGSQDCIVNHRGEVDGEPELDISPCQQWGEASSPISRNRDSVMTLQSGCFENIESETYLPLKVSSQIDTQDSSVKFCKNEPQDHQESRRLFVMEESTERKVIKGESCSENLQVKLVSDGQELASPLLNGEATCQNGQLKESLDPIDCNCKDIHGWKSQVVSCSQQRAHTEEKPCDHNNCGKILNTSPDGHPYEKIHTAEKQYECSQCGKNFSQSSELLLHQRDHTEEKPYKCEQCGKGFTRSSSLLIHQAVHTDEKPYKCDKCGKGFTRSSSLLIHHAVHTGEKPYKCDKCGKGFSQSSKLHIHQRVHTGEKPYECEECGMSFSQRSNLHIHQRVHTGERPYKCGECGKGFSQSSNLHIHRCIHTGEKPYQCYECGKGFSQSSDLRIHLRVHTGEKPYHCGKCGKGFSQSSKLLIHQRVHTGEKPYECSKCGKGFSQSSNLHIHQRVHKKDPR
UniProt P52747, sequence (P52747 whole entry, looked up): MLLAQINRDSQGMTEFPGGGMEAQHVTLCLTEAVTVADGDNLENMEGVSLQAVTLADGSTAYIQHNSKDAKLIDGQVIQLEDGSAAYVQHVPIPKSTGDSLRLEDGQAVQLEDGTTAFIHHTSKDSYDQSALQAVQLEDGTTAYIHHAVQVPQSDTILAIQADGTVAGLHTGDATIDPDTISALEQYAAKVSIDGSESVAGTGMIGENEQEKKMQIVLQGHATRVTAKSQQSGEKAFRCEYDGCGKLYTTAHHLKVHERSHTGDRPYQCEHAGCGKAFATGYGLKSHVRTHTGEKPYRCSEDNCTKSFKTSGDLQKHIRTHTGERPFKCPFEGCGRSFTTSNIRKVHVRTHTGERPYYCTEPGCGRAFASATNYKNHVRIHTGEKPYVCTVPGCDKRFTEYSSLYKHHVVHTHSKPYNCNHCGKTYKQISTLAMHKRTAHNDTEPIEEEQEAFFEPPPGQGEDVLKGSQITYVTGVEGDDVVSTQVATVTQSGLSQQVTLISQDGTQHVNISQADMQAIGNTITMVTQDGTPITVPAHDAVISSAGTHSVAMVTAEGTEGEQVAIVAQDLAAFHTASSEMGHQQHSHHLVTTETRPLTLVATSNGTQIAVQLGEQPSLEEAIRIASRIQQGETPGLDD
UniProt Q8N4Q0, sequence (Q8N4Q0 whole entry, looked up): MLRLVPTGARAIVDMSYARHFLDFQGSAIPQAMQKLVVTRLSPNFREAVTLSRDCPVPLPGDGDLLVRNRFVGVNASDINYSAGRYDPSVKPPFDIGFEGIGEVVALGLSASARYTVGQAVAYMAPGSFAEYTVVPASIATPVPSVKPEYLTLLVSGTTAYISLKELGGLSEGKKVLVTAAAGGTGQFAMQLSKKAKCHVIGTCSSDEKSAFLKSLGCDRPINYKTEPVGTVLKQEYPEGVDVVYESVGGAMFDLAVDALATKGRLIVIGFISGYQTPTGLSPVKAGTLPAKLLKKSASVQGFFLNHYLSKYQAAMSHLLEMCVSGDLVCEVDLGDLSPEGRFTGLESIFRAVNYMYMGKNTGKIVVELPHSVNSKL
UniProt Q96NC0, sequence (Q96NC0 whole entry, looked up): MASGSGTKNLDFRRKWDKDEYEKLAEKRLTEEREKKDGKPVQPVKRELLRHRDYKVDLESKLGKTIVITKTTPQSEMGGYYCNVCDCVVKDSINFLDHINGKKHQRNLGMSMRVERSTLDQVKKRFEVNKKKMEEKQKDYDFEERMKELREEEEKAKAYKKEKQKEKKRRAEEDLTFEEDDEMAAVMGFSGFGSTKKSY
UniProt O95218, sequence (O95218 whole entry, looked up): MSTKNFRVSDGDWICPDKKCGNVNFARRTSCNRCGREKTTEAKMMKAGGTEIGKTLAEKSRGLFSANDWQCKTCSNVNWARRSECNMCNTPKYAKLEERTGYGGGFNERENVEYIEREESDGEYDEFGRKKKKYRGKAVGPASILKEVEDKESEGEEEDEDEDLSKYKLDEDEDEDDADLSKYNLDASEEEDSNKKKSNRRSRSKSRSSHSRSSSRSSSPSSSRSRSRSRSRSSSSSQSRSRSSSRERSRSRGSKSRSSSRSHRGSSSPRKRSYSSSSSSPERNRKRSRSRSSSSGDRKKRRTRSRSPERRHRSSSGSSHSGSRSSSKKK
UniProt O60315, sequence (O60315 whole entry, looked up): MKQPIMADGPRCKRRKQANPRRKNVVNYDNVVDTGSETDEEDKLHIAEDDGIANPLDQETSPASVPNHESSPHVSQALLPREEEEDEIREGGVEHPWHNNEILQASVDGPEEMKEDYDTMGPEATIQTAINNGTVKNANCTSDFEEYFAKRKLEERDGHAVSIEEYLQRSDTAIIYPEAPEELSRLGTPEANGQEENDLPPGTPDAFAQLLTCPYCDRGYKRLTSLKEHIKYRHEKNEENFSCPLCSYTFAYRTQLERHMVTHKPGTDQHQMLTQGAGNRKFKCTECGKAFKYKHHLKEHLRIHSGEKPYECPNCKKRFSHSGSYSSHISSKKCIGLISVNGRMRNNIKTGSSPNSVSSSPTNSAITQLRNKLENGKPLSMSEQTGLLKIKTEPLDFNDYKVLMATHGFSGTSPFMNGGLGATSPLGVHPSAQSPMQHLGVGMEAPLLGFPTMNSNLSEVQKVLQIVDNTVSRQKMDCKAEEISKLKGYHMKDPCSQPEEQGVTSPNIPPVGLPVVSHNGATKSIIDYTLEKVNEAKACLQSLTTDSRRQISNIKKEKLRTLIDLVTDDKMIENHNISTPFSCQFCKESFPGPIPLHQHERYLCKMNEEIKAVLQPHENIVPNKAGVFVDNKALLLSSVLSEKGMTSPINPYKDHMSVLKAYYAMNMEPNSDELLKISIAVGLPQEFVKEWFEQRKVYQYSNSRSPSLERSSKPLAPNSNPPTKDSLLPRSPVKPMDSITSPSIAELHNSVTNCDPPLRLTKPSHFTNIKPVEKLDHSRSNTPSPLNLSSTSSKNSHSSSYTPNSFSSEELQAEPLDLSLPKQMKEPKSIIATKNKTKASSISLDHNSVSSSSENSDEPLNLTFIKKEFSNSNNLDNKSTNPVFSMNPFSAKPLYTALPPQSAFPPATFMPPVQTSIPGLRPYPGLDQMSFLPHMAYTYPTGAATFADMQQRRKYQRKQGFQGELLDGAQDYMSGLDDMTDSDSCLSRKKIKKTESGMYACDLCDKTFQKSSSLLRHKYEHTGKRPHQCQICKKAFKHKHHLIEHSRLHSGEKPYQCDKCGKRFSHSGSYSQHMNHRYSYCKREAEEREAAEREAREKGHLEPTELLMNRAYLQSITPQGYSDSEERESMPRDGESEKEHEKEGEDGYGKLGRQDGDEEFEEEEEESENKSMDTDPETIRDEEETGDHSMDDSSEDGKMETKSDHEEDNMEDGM
UniProt P31946, sequence (P31946 whole entry, looked up): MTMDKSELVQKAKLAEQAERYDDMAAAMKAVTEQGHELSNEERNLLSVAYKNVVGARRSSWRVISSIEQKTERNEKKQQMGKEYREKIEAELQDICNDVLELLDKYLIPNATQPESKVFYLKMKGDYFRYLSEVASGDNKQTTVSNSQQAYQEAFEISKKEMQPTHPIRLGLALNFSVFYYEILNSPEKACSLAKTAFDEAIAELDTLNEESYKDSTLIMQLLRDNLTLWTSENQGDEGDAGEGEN
UniProt O76080, sequence (O76080 whole entry, looked up): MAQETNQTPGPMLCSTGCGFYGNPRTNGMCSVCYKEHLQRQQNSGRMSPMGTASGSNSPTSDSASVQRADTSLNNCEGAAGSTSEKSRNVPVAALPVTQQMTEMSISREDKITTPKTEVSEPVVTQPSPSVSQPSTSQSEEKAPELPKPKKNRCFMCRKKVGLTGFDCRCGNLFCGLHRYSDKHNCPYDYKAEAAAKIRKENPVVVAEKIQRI
UniProt P67809, sequence (P67809 whole entry, looked up): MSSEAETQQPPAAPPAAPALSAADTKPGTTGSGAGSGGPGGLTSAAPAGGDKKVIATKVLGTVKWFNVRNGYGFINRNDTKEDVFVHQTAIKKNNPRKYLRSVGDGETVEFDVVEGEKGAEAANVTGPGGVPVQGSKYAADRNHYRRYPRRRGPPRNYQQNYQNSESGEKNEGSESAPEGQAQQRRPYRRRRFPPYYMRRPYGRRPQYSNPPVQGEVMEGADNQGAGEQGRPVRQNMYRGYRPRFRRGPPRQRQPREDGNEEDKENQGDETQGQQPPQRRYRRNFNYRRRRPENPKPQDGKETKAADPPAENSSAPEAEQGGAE
UniProt Q9BSR8, sequence (Q9BSR8 whole entry, looked up): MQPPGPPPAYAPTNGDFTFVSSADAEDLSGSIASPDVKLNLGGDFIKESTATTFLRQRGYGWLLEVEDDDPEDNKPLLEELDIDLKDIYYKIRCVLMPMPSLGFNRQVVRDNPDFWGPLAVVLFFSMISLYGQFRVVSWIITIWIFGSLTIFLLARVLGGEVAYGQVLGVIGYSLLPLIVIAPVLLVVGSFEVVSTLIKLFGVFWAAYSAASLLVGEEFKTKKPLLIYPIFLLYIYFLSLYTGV

With ZFAND5 (UniProt O76080), the log2 fold change in assay [1] is -0.025; in assay [2] it was -0.21; in assay [3], -0.129; in assay [4], -0.024; in assay [5], 0.143.

Turning to ZC3H8 (UniProt Q8N5P1), the log2 fold change in assay [1] was 0.095; in assay [2], -0.089; in assay [3] it was -0.084; in assay [4], 0.091; in assay [5], 0.

As to YWHAZ (UniProt E7ESK7), the log2 fold change in assay [1] was 0.066; in assay [2], 0.009; in assay [4], 0.083; in assay [5], 0.052.

As to ZER1 (UniProt Q7Z7L7), the log2 fold change in assay [1] is 0; in assay [2] it was -0.007; in assay [3], 0.018; in assay [4], -0.064; in assay [5] it was -0.03.

YWHAB (UniProt P31946): the log2 fold change in assay [1] is -0.024; in assay [2] it was 0.024; in assay [3], -0.01; in assay [4], -0.004; in assay [5], -0.03.

Consider ZCCHC9 (UniProt Q8N567), for which the log2 fold change in assay [1] is 0.173; in assay [2] it was -0.074; in assay [3], -0.202; in assay [4] it was 0.222; in assay [5], 0.023.

YBX1 (UniProt P67809): the log2 fold change in assay [1] was 0.105; in assay [2] it was -0.228; in assay [3], -0.143; in assay [4], 0.115; in assay [5] it was 0.052.

Regarding ZNF217 (UniProt O75362), the log2 fold change in assay [1] was -0.017; in assay [2] it was 0.048; in assay [3] it was 0.163; in assay [4], -0.003; in assay [5], 0.306 (active).

Regarding ZW10 (UniProt O43264), the log2 fold change in assay [1] is -0.044; in assay [2] it was 0.044; in assay [3] it was 0.018; in assay [4], -0.004; in assay [5], 0.

In the case of YIPF4 (UniProt Q9BSR8), the log2 fold change in assay [1] is -0.027; in assay [2] it was 0.001; in assay [3], -0.019; in assay [4] it was 0.027; in assay [5], 0.046.

Turning to ZNF277 (UniProt Q9NRM2), the log2 fold change in assay [1] was -0.134; in assay [2], 0.028; in assay [3], -0.007; in assay [4] it was 0.286; in assay [5], 0.

For the target ZDHHC7 isoform 2 (UniProt Q9NXF8), the log2 fold change in assay [2] was 0.088; in assay [3], 0.131; in assay [4], 0.135; in assay [5], 0.081.

As for ZRANB2 (UniProt O95218), the log2 fold change in assay [1] was -0.002; in assay [2], -0.073; in assay [3], -0.07; in assay [4], 0.021; in assay [5], 0.093.

As to ZNF511 isoform 1 (UniProt Q8NB15), the log2 fold change in assay [1] is -0.015; in assay [2], -0.128; in assay [3], 0.064; in assay [4], -0.123; in assay [5], 0.102.

In the case of ZEB2 (UniProt O60315), the log2 fold change was -0.125 in assay [1], 0.137 in assay [3] and 0.368 in assay [4].

On to ZBTB17 isoform 2 (UniProt Q13105), for which the log2 fold change in assay [1] is -0.08; in assay [4], -0.019.

As to ZCCHC17 (UniProt Q9NP64), the log2 fold change in assay [3] was -0.124.

Turning to ZMAT2 (UniProt Q96NC0), the log2 fold change in assay [1] was 0.029; in assay [2], -0.025; in assay [3], -0.009; in assay [4] it was -0.042; in assay [5], -0.016.

In the case of ZDHHC17 (UniProt Q8IUH5), the log2 fold change is 0.014 in assay [1]; 0.062 in assay [2]; -0.082 in assay [3]; -0.039 in assay [4]; -0.011 in assay [5].

Turning to ZC3HC1 (UniProt Q86WB0), the log2 fold change in assay [1] was -0.091; in assay [2], 0.07; in assay [3], 0.1; in assay [4] it was -0.032; in assay [5] it was -0.018.

Turning to YLPM1 (UniProt P49750), the log2 fold change in assay [1] is -0.092; in assay [2], 0.11; in assay [3], 0.104; in assay [4] it was 0.005; in assay [5], -0.052.

ZNF143 (UniProt P52747): the log2 fold change in assay [1] was 0.015; in assay [2] it was -0.013; in assay [3] it was -0.022; in assay [4], 0.064; in assay [5], 0.107.

Regarding YAE1 (UniProt Q9NRH1), the log2 fold change in assay [1] is -0.021; in assay [2] it was -0.111; in assay [3] it was 0.016; in assay [4], -0.014; in assay [5], 0.095.

As to ZDHHC5 (UniProt Q9C0B5), the log2 fold change in assay [1] was 0.015; in assay [2], 0.007; in assay [3], 0.04; in assay [4], -0.013; in assay [5] it was 0.077.

For the target ZFAND6 (UniProt Q6FIF0), the log2 fold change was 0 in assay [1]; -0.015 in assay [2]; 0.042 in assay [3]; -0.143 in assay [4]; 0.004 in assay [5].

As for ZYG11B (UniProt Q9C0D3), the log2 fold change was 0.057 in assay [1]; 0.086 in assay [2]; 0.011 in assay [3]; -0.02 in assay [4]; 0.044 in assay [5].

With ZNF239 (UniProt Q16600), the log2 fold change is -0.17 in assay [1]; -0.151 in assay [2]; -0.06 in assay [3]; -0.082 in assay [4]; 0.06 in assay [5].

Consider ZNF580 (UniProt Q9UK33), for which the values for the log2 fold change in assay [3] and in assay [4] were -0.16 and 0.029, respectively.

On to ZNF512 (UniProt Q96ME7), for which the log2 fold change in assay [2] is -0.117; in assay [5], -0.363.

In the case of ZMYM1 (UniProt Q5SVZ6), the log2 fold change in assay [1] is 0.077; in assay [2], 0.082; in assay [3] it was -0.144; in assay [4], -0.012; in assay [5], -0.011.

Consider ZDHHC20 (UniProt Q5W0Z9), for which the log2 fold change was -0.023 in assay [1]; -0.001 in assay [2]; -0.047 in assay [3]; -0.061 in assay [4]; 0.067 in assay [5].

On to ZADH2 (UniProt Q8N4Q0), for which the log2 fold change in assay [1] was 0.012; in assay [2], -0.039; in assay [3], -0.076; in assay [4], -0.026; in assay [5], 0.008.

ZBTB43 (UniProt O43298): the log2 fold change in assay [1] is -0.105; in assay [2], 0.013; in assay [3], 0.055; in assay [4] it was -0.097; in assay [5] it was -0.08.
